GPR151 ag: activates the human receptor GPR151. activation, % at 11.2 µM. AID 1508602. PathHunter beta-arrestin GPR151 cells, luminescence. Q8TDV0. actives 1% (n = 650,000); in the data active = activation above about 4.9%
Target sequence (Q8TDV0 whole entry, looked up): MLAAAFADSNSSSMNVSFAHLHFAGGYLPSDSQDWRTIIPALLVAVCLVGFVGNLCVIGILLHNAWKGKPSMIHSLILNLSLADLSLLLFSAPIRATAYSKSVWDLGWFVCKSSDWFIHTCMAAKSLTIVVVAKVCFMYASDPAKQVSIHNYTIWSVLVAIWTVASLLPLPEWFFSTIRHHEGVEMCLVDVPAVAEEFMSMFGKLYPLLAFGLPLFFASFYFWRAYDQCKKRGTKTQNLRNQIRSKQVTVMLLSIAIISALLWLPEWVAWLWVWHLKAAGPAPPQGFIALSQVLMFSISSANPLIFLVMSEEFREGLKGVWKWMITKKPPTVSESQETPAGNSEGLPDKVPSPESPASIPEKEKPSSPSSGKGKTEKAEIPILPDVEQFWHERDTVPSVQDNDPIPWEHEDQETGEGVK
MITF inh: inhibitors of human MITF. O75030. AlphaScreen MITF homodimerization, bead proximity signal. inhibition, % at 2.6 µM. actives 0.91% (n = 650,000); in the data active = inhibition above about 50%
TEAD-YAP inh: TEAD-YAP interaction inhibition. actives 1.4% (n = 640,000). AID 1259422. HEK-TIYL cells, TEAD-Gal4/YAP UAS-luciferase luminescence. inhibition, % at 9.12 µM; in the data active = inhibition above about 32%
FBW7 act: human FBW7 E3 ligase activation, primary screen; Q969H0; AlphaScreen FBW7–phospho-cyclin E peptide binding, activator screen; normalized activity (activation), % at 26.1 µM; actives 0.13% (n = 650,000); in the data active = normalized activity above about 1.9%;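 also: purified mutant Fbw7 with reduced substrate affinity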
MITF confirm: confirmation of human MITF inhibitors. shares compounds with MITF inh. AlphaScreen MITF homodimerization, biotin/His-MITF beads. inhibition, % at 2.6 µM. actives 16% (n = 4,700). AID 1259372;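 active = inhibition above a cutoff derived from the DMSO control wells, cut at about 28% in these data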;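 also: inhibitors lower the bead chemiluminescence by keeping MITF from dimerizing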
AS interf DR: AlphaScreen optical interference, dose response counter-screen. shares compounds with MITF inh. AlphaScreen optical interference counterscreen, cell-free. IC50, µM. actives 6% (n = 480); call rule not given here
AlphaScreen intf2: optically interferes with AlphaScreen signal | AID 1259376 | LysRS AlphaScreen counterscreen, signal interference, triplicate | inhibition, % at 2.6 µM | actives 7.6% (n = 4,700) | shares compounds with MITF inh;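 active = inhibition above a cutoff derived from the DMSO control wells, cut at about 30% in these data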
Of the large screens only hits and unclear results are named; the others gave an inactive call (follow-up assays come after a bar, where shown). Sampled rows, rich in hits. Any-hit rate of the full collection: about 3.4%.

O=C(O)c1ccc(CS(=O)(=O)c2ccccc2)o1	MITF inh 56 | MITF confirm 74 | AS interf DR inactive | AlphaScreen intf2 inactive
O=C(CCCn1cc([N+](=O)[O-])cn1)NCc1ccc2c(c1)OCO2	none
O=C(NN1C(=O)CSC1=S)c1ccccc1	none
COc1ccc(C(=O)Nc2ccc(Cl)c3ncsc23)cc1OC	none
COc1ccc(S(=O)(=O)N(CC(=O)NC(C)(C)C)c2ccc(Cl)cc2)cc1	none
COc1ccc(-c2nc(N)c3ncn(-c4ccccc4)c3n2)cc1	none
COc1cc(-c2nc(Nc3ccc(Cl)cc3)c3ccccc3n2)cc(OC)c1OC	none
COc1ccc(CN2CCN(Cc3ccccc3[N+](=O)[O-])CC2)c(OC)c1	MITF inh 52 | MITF confirm inactive | AlphaScreen intf2 inactive
COC(=O)C1=CN(C(C(=O)OC)c2ccccc2)C=C(C(=O)OC)C1c1ccc(Cl)cc1 (centres undefined)	none
NC(=O)NCC(=O)N1CC(=O)Nc2ccccc21	none
O=C(C1CCN(Cc2cccnc2)CC1)N1CCN(C/C=C/c2ccccc2)CC1	MITF inh 58 | MITF confirm inactive | AlphaScreen intf2 inactive
c1cnc2c(c1)ccc1cccnc12	MITF inh 111.1, TEAD-YAP inh 35.1 | MITF confirm 115.2 | AlphaScreen intf2 100.6
COc1ccccc1NS(=O)(=O)c1cccc(NC(=O)NC2(C(F)(F)F)Oc3ccc(Cl)cc3O2)c1 (centres undefined)	MITF inh 68.0 | MITF confirm inactive | AlphaScreen intf2 inactive
COCCCNCCOCCOc1c(C)cc(Cl)cc1C	MITF inh 71 | MITF confirm inactive | AlphaScreen intf2 inactive
COc1cccc(CN2CCN3C(=O)[C@@H](C)NC(=O)[C@H]3C2)c1	none
COc1cccc(Nc2nc(-c3ccccc3Cl)nc3ccccc23)c1	MITF inh 52 | MITF confirm inactive | AlphaScreen intf2 inactive
COc1ccc(C(=O)On2c(-c3cccc(Cl)c3)nc3ccccc3c2=O)cc1Br	none
CN(CCc1ccccn1)Cc1ccc(Br)cc1	none
CC(C)NC(=O)CCCc1nc(-c2ccccc2Cl)no1	MITF inh 68 | MITF confirm inactive | AlphaScreen intf2 inactive
O=C(c1ccccc1Cl)N1CCN(c2ccc([N+](=O)[O-])cc2)CC1	MITF inh 97 | MITF confirm inactive | AlphaScreen intf2 inactive
COc1ccc(S(=O)(=O)N2CCN(C3CCCCCCC3)CC2)cc1	none
CC1CC(C)CN(C(=O)c2ccccc2Cl)C1 (centres undefined)	none
COCCSc1nnc(-c2ccncc2)n1C	MITF inh 58.8 | MITF confirm inactive | AlphaScreen intf2 inactive
COc1ccc(C2SCC(C(=O)O)N2C(C)=O)cc1OC (centres undefined)	MITF inh 51 | MITF confirm inactive | AlphaScreen intf2 inactive
COCCCNC(=O)/C(C#N)=C/c1c(Oc2ccccc2)nc2c(C)cccn2c1=O	none
COc1ccc(-c2cc3ccccc3n2CC(O)CNCc2ccco2)cc1 (centres undefined)	MITF inh 71 | MITF confirm inactive | AlphaScreen intf2 inactive
COC(=O)C1=CN(Cc2ccc(OC)c(OC)c2)C=C(C(=O)OC)C1c1ccc(F)cc1	none
O=C1[C@@H]2C[C@@H](O)CN2C(=O)[C@H]2CN(Cc3cnn(-c4cccc(F)c4)c3)CCN12	none
c1cncc(CNc2nc(Nc3ccc(N4CCOCC4)cc3)c3ncn(C4CCCCC4)c3n2)c1	MITF inh 51 | MITF confirm 84 | AlphaScreen intf2 inactive
CC(=O)Nc1ccc(C2NN=C(c3ccccc3)S2)cc1 (centres undefined)	none
Clc1ccccc1-c1nc(N2CCCC2)c2ccccc2n1	none
Cc1ccsc1CNCC(=O)O	none
C/C=C/c1ccc(OCCN(C)C)c(OC)c1	MITF inh 73 | MITF confirm inactive | AlphaScreen intf2 inactive
COc1ccc(-n2c(CN3CCSCC3)n[nH]c2=S)cc1	MITF inh 71.3 | MITF confirm inactive | AlphaScreen intf2 inactive
c1ccc(Oc2cccc(OCCCCN3CCNCC3)c2)cc1	MITF inh 77 | MITF confirm inactive | AlphaScreen intf2 inactive
O=C(c1ccccc1)N1CCN(C2CS(=O)(=O)CC2O)CC1 (centres undefined)	MITF inh 81 | MITF confirm inactive | AlphaScreen intf2 inactive
CCN(CC)CCN1CCN(c2ccnc3c(-c4ccco4)cnn23)CC1	MITF inh 55 | MITF confirm inactive | AlphaScreen intf2 inactive
